Measurements published in PubChem BioAssay.
Inconclusive results are not listed. Calls of active or inactive are those of the source.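 The calls were made as follows, unless noted: active = differentiation response of at least 50%, scaled between solvent and reference control, from cells with both markers; inactive = the rest.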

Assays:
[1] = yeast TOR pathway RPL19A-GFP modulators, primary screen, cell-based, S. cerevisiae, multiplex flow cytometry (AID 1862; in the data active = percent of DMSO control GFP below about 86%;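 also: lower values mimic rapamycin by blocking the RPL19A rise seen in DMSO cells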); conditions: S. cerevisiae RPL19A-GFP strain, flow cytometry fluorescence, 3 h; at 10 µM; stronger effect = lower value
[2] = modulators of MEP2-GFP levels in yeast, primary screen, S. cerevisiae, multiplex flow cytometry (AID 1867;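 active = GFP response, as percent of the DMSO control, above the screen-wide mean plus 3 SD, about 139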;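 also: median GFP channel fluorescence of barcode-gated MEP2-GFP cells measured by flow cytometry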); conditions: S. cerevisiae MEP2-GFP strain, 3 h, at 10 µM, stronger effect = higher value, 100% means same as DMSO wells
[3] = modulators of CIT2-GFP expression in yeast, primary screen, S. cerevisiae, GFP fusion, multiplex flow cytometry (AID 1870;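 active = percent response above a set limit, the screen-wide mean plus 3 SD, cut at about 130% in these data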;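 also: barcoded CIT2-GFP strain pooled with four other GFP strains with rapamycin as positive control; median GFP fluorescence per well over plate mean of DMSO wells so 100% = DMSO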); conditions: 3 h, at 10 µM, stronger effect = higher value
[4] = modulators of LAP4-GFP expression in yeast, primary screen, S. cerevisiae, multiplex flow cytometry (AID 1873;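 active = GFP signal, as percent of the solvent control, above the screen mean plus 3 SD, about 149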); conditions: 3 h, at 10 µM, stronger effect = higher value
[5] = modulators of AGP1-GFP expression in yeast TOR pathway, primary screen, cell-based, multiplex flow cytometry, S. cerevisiae (AID 1887;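 active = GFP signal above the screen-wide mean plus 3 SD, that is over about 124.5% of the solvent control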;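 also: AGP1-GFP fusion strain of S. cerevisiae within a five-strain barcoded multiplex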); conditions: 3 h, at 10 µM, stronger effect = higher value
[6] = inhibitors of CD8+ T cell-vesicle binding, pilot screen, LFA-1/ICAM-1 modulator project, MLPCN validation set, flow cytometry (AID 2523;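 active = response below a set limit, under 55% cells CD8-positive and vesicle-bound, and CD8 cells' 90th-percentile brightness under 279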;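 as to vesicle binding response: mean PE anti-B7-1 fluorescence of CD8+ cells relative to row control; 100% = QL9-loaded vesicles with DMSO vehicle in the same plate row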); conditions: 2C mouse CD8+ T cells, at 7 µM, stronger effect = lower value; double positive events: measured here: CD8+/vesicle+ event percentage
[7] = molecular target: Integrin beta-1 (Homo sapiens) + Integrin alpha-4 (Homo sapiens) (UniProt P13612+P05556); test: inhibition of HUTS-21 binding to VLA-4, pilot screen, VLA-4 allosteric modulator project, U937 cells, HUTS-21 mAb, flow cytometry, validation set (AID 2674;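 active = inhibition above 50%, about 3 SD of the validation set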;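 also: antibody binding induced by the VLA-4 ligand LDV present at three times its Kd; 0% = LDV ligand with antibody and no compound and 100% = antibody without LDV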); conditions: HUTS-21 LIBS mAb binding, at 6.7 µM, stronger effect = higher value, binding induced by LDV ligand
[8] = superoxide lowering in aged yeast cells, pilot screen, validation compound set (AID 2706;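 active = superoxide response below 65% of plate, a cut near 3 SD across the whole screen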;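 also: yeast exposed to compound for one week at 30 degrees C before staining; 100% = mean of all compound wells on the same plate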); conditions: S. cerevisiae aging, superoxide DHE fluorescence; at 10 µM; stronger effect = lower value
[9] = molecular target: Beta-adrenergic receptor kinase 1 (Homo sapiens) (UniProt P25098); test: GRK2 binders displacing RNA aptamer, biochemical, validation, human GRK2, bead flow cytometry (AID 488806;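 active = aptamer binding inhibition above 30%, about 3 SD of noise from non-fluorescent compounds; inactive = inhibition at or below 30%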); conditions: bead-bound GRK2, FAM-aptamer displacement, at 10 µM, stronger effect = higher value
[10] = molecular target: Beta-2 adrenergic receptor (Homo sapiens) (UniProt P07550); test: beta2AR agonists driving receptor internalization, pilot screen, cell-based, FAP fluorogen, flow cytometry, validation set (AID 504459;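 active = percent response above 42, roughly 3 SD of non-fluorescent test compounds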;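 also: agonist-driven loss of surface beta2AR via internalization measured by FAP dye flow cytometry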); conditions: Am2.2-beta2AR cells, FAP surface receptor flow cytometry; at 10 µM; stronger effect = higher value
[11] = molecular target: AP-2 complex subunit beta (Homo sapiens) (UniProt P63010); test: inhibitors of arrestin peptide binding to AP2, pilot screen, biochemical, validation set, GST-AP2 beads, flow cytometry (AID 504541;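 active = inhibition above 54%, about 3 SD of non-fluorescent compounds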;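 also: AP2 carries R879A mutation and is captured from E. coli lysate; bead-bound FITC arrestin peptide fluorescence measuring arrestin peptide binding to AP2; 0% = DMSO wells and 100% = excess unlabeled arrestin peptide control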); conditions: FITC arrestin peptide, at 10 µM, stronger effect = higher value, AP2 beta2 appendage fragment, R879A mutant
[12] = yeast V-ATPase proton transport modulators, S. cerevisiae, pHLuorin, HTS validation (AID 504600; in the data active = response above about 15%;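 also: plate controls were DMSO for no effect and reference compound for full effect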); conditions: S. cerevisiae pHLuorin cytosolic pH, at 10 µM, stronger effect = higher value
[13] = tested on: anti-desmoglein-3 scFv antibody binding to human DSG3; test: inhibitors of anti-DSG3 scFv binding to DSG3, pilot screen, biochemical, validation compound set, bead-based, flow cytometry (AID 588368;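 active = binding below the plate cutoff, the plate median minus 3 SD, with a reading above zero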;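 also: signal is the median channel fluorescence of bead-bound GFP antibody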); conditions: Protein G beads, DSG3-Fc, scFv-GFP binding, at 10 µM, stronger effect = lower value
[14] = inhibitors of fungal efflux pumps CDR1, CDR2, MDR1, pilot screen, validation compound set, multiplex, phenotypic (AID 588506;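 active = efflux inhibition above 0.42, the validation set average plus 4 SD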;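 also: Nile Red retained in cells so higher fluorescence means more efflux inhibition; 0 = negative control wells and 1 = enniatin B 25 µM full block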); conditions: S. cerevisiae pump-expressing triplex, Nile Red efflux flow cytometry; at 10 µM; stronger effect = higher value; the pumps come from Candida albicans
[15] = molecular target: ATP-binding cassette sub-family B member 6 (Homo sapiens) (UniProt Q9NP58); test: ABCB6 transporter inhibitors, pilot screen, K562-ABCB6 cells, flow cytometry, validation set (AID 588550;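 active = inhibition above the screen-wide mean plus 3 SD, about 51%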;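 also: 0% = DMSO wells and 100% = benzethonium chloride 70 µM positive control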); conditions: K562-ABCB6 porphyrin accumulation, 1 h, at 10 µM, stronger effect = higher value
[16] = promoters of myeloid differentiation in arrested cells, primary screen, cell-based, GFP/MAC1 double positive, flow cytometry, validation set (AID 588685); conditions: ER-HoxA9 marrow cells, stronger effect = higher value, normalized: vehicle 0, fulvestrant 100;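 also: compound exposure lasts four days before antibody staining and flow analysis; 0% = DMSO wells and 100% = 5 µM fulvestrant positive control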

Chain of ATP-binding cassette sub-family B member 6 (Homo sapiens) (Q9NP58 whole entry, looked up): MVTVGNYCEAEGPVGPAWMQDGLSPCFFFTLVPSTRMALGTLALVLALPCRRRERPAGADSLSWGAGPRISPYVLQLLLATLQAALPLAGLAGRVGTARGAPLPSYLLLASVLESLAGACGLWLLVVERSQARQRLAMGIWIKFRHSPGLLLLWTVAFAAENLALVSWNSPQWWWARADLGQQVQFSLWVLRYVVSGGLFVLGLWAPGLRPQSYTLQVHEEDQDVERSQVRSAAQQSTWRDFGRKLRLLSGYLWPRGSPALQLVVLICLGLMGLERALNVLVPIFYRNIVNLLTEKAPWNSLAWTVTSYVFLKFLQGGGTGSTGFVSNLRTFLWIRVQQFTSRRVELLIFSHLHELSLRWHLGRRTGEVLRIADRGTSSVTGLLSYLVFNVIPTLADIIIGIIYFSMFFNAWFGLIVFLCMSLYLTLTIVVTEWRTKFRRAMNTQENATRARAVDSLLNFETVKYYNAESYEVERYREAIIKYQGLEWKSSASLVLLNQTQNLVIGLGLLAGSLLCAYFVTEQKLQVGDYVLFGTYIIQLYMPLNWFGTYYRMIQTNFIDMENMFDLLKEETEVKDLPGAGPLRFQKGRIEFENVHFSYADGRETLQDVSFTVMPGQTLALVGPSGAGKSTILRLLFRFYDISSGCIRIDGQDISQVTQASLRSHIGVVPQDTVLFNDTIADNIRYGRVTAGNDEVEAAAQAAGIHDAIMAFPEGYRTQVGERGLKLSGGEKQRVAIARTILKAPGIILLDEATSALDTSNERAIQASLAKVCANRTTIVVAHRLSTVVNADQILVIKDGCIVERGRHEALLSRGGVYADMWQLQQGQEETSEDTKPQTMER
Chain of Integrin beta-1 (Homo sapiens) + Integrin alpha-4 (Homo sapiens) (P05556 whole entry, looked up): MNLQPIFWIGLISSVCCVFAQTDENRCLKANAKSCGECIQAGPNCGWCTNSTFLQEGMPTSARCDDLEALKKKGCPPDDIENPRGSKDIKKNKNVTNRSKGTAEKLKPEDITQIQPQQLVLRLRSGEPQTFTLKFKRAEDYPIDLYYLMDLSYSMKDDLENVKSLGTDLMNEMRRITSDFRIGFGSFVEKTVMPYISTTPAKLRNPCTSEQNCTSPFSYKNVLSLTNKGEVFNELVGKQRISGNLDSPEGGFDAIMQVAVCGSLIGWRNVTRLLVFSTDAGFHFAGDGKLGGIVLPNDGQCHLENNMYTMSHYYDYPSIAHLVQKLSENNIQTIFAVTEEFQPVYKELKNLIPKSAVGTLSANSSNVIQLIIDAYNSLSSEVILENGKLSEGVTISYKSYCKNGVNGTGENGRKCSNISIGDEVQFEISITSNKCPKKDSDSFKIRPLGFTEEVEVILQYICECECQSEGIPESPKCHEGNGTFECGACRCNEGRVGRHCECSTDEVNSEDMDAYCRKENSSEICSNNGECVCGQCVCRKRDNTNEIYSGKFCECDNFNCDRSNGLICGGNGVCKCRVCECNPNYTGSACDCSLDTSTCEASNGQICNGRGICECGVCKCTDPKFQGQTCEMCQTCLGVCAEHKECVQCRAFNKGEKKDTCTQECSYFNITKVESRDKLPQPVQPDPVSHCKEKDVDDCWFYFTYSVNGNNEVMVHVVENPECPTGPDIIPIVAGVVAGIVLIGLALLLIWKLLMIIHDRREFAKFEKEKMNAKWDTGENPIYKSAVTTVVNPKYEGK
Chain of Integrin beta-1 (Homo sapiens) + Integrin alpha-4 (Homo sapiens) (P13612 whole entry, looked up): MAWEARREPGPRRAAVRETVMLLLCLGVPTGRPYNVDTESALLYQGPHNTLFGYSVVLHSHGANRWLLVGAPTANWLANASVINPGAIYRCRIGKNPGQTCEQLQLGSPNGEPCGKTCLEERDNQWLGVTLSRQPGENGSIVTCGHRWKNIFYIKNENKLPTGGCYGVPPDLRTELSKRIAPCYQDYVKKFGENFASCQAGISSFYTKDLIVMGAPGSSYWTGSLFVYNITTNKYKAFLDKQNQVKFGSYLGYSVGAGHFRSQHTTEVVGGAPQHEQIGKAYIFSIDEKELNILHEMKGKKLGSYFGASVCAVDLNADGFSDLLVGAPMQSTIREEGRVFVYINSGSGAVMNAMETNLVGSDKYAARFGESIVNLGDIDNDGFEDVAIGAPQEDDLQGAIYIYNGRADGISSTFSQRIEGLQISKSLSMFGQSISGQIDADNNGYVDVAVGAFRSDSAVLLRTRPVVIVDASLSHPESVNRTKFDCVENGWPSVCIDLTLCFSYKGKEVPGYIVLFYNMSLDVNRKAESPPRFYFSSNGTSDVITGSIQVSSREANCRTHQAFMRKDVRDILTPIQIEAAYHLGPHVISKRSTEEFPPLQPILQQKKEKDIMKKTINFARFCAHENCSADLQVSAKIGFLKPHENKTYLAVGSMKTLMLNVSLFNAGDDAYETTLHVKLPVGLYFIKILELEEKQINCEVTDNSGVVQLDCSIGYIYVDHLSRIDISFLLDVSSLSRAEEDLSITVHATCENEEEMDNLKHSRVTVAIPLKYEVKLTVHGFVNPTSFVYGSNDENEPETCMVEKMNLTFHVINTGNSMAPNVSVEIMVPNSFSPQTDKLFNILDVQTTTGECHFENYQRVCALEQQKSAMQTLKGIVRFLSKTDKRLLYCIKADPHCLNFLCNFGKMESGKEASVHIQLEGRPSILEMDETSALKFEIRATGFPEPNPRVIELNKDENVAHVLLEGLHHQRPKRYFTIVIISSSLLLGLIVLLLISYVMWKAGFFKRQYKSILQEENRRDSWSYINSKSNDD
Chain of Beta-2 adrenergic receptor (Homo sapiens) (P07550 whole entry, looked up): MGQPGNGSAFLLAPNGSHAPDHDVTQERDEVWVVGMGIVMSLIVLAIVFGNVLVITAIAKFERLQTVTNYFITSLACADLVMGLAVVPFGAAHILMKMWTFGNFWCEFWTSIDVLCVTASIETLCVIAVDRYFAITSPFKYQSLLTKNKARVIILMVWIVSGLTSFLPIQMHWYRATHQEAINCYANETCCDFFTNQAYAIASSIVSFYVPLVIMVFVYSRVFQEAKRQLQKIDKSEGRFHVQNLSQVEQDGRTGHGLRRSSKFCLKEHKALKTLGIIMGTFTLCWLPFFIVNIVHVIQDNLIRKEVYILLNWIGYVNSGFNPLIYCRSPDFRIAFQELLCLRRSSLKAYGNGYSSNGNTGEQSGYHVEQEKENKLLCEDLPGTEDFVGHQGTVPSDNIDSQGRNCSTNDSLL
Chain of AP-2 complex subunit beta (Homo sapiens) (P63010 whole entry, looked up, the tested form may be a part, one chain of several): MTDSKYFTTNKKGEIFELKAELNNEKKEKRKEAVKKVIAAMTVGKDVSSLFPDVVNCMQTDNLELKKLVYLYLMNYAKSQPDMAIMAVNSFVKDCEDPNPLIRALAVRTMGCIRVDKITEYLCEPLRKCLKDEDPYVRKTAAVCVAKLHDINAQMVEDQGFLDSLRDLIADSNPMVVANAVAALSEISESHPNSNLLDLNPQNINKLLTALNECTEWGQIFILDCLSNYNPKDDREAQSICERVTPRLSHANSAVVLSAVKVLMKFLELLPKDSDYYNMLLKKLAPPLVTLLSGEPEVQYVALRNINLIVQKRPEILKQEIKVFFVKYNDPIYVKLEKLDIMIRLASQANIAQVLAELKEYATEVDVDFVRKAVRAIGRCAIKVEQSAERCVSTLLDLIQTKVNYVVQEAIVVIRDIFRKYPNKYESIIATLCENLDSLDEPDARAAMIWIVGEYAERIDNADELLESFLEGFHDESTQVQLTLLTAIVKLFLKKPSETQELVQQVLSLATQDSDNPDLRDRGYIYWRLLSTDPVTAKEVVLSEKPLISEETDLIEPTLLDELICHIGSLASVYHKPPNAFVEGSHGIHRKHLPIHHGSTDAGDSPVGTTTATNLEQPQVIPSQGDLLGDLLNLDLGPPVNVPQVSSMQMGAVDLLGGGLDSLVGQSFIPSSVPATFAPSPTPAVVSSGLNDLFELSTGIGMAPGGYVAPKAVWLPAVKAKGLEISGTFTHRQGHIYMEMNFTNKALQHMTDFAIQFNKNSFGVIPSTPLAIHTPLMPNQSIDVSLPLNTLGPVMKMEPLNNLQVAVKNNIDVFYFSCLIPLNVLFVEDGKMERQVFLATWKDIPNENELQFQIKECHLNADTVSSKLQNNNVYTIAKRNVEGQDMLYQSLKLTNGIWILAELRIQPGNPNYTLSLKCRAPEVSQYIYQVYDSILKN
Chain of Beta-adrenergic receptor kinase 1 (Homo sapiens) (P25098 whole entry, looked up): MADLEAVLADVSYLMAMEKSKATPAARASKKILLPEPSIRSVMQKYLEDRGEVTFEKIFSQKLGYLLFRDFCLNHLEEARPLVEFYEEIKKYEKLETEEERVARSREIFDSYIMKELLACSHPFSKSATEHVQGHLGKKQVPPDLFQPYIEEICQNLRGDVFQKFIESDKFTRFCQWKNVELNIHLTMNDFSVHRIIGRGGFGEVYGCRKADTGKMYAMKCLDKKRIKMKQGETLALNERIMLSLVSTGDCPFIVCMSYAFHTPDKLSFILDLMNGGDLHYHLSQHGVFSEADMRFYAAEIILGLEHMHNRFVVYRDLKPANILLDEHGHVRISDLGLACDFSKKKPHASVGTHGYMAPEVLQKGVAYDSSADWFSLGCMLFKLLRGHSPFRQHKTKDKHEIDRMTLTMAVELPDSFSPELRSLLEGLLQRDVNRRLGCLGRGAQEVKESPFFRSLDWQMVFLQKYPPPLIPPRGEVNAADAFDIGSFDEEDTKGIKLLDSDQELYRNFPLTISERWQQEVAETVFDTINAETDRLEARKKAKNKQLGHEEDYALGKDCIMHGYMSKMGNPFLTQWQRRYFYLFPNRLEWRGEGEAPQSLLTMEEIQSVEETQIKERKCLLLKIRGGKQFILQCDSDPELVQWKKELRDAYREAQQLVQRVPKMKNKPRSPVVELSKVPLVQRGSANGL

SMILES	percent of DMSO control GFP [1]	GFP response vs DMSO [2]	percent response of DMSO control [3]	GFP response vs DMSO [4]	GFP response, % of DMSO [5]	double positive events [6] [%]	vesicle binding response [6]	inhibition [7]	superoxide response (% of plate) [8]	aptamer binding inhibition [9]	response [10]	inhibition [11]	response [12]	binding (% of control) [13]	efflux inhibition (fraction of control) [14]	inhibition [15]	differentiation response [16]
NC(=O)c1cccnc1	86.7% (inactive)	121% (inactive)	110% (inactive)	79.8% (inactive)	98.7% (inactive)	45	242% (inactive)	7.43% (inactive)	111% (inactive)	3% (inactive)	8.79% (inactive)	-4.05% (inactive)	1.76% (inactive)	99.8% (inactive)	-0.28 (inactive)	9% (inactive)	-1.64% (inactive)
COCCCN1C(=O)C(=O)/C(=C(/O)c2ccc3c(c2)CC(C)O3)C1c1cccnc1 (stereo not drawn)	101% (inactive)	102% (inactive)	101% (inactive)	114% (inactive)	111% (inactive)	59	137% (inactive)	3.14% (inactive)	97.1% (inactive)	-1% (inactive)	-22.5% (inactive)	1.96% (inactive)	-1.78% (inactive)	108% (inactive)	0 (inactive)	4% (inactive)	-9.91% (inactive)
Cc1cn([C@H]2C=C[C@@H](CO)O2)c(=O)[nH]c1=O	101% (inactive)	104% (inactive)	94.2% (inactive)	92% (inactive)	93.5% (inactive)	65.8	705% (inactive)	16.1% (inactive)	94.6% (inactive)	3% (inactive)	-6.71% (inactive)	-12% (inactive)	3.71% (inactive)	101% (inactive)	0.02 (inactive)	3% (inactive)	1.22% (inactive)
O=c1nc2sc3ccccc3n2c(=O)n1-c1ccc(Cl)cc1	105% (inactive)	97.2% (inactive)	108% (inactive)	96.6% (inactive)	99.7% (inactive)	64.1	232% (inactive)	-12.9% (inactive)	110% (inactive)	-3% (inactive)	-10.3% (inactive)	-5.72% (inactive)	1.03% (inactive)	96.4% (inactive)	-0.14 (inactive)	11% (inactive)	3.18% (inactive)
CSCCC(NC(=O)/C(=C/c1ccc2c(c1)OCO2)NC(=O)c1cccc([N+](=O)[O-])c1)C(=O)O (stereo not drawn)	93.7% (inactive)	123% (inactive)	101% (inactive)	86.4% (inactive)	91.9% (inactive)	63.7	169% (inactive)	4.52% (inactive)	93.4% (inactive)	4% (inactive)	0.64% (inactive)	-5.32% (inactive)	0.74% (inactive)	105% (inactive)	-0.31 (inactive)	14% (inactive)	-6.55% (inactive)
COc1cccc(=O)c2c(C)n(CC(=O)c3ccccc3)c(C)c12	100% (inactive)	102% (inactive)	95.1% (inactive)	113% (inactive)	113% (inactive)	58.2	203% (inactive)	-72.7% (inactive)	96.3% (inactive)	-1% (inactive)	-13.2% (inactive)	-9.87% (inactive)	2.5% (inactive)	98.8% (inactive)	0.33 (inactive)	-32% (inactive)	-2.03% (inactive)
Cc1cc(NS(=O)(=O)c2ccc(N)cc2)no1	103% (inactive)	98.7% (inactive)	107% (inactive)	102% (inactive)	113% (inactive)	63.3	121% (inactive)	15% (inactive)	99.6% (inactive)	-1% (inactive)	5.64% (inactive)	-2.38% (inactive)	-1.68% (inactive)	99.2% (inactive)	-0.16 (inactive)	4% (inactive)	-11.9% (inactive)
O=C(COc1ccc2ccc(=O)oc2c1)c1ccccc1	91.1% (inactive)	130% (inactive)	102% (inactive)	85.3% (inactive)	88.4% (inactive)	59.9	132% (inactive)	-8.09% (inactive)	98.8% (inactive)	1% (inactive)	-4.3% (inactive)	14.3% (inactive)	-1.1% (inactive)	97.6% (inactive)	0.19 (inactive)	-10% (inactive)	-0.82% (inactive)
COc1ccc2oc(C)c(C(N)=O)c2c1	99.5% (inactive)	109% (inactive)	91% (inactive)	118% (inactive)	102% (inactive)	61.6	132% (inactive)	6.4% (inactive)	96% (inactive)	4% (inactive)	-0.3% (inactive)	7.21% (inactive)	-6.34% (inactive)	100% (inactive)	-0.21 (inactive)	-9% (inactive)	-8.8% (inactive)
